# According to the supplement of paper PMC10498489:
# Out of some 2,300 compounds screened, about 330 (14%) showed activity. Not all results are given here. Values without a mark were called inactive.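 How the source made its calls: active = median modified Z-score above 1.96; inactive = 1.96 or below.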
# Test system: HepG2 Srxn1-GFP reporter cells (+30 nM CDDO-Me)
# Assay: Srxn1-GFP intensity median modified Z-score relative to plate median; higher = stronger NRF2 / oxidative stress reporter activation, active = hit call of the paper
# Settings: 10 µM; exposure time: 24h
# Summary of the method: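 Values give the median, over replicates, of the modified Z-score of GFP intensity on each plate. HepG2 Srxn1-GFP BAC reporter cells were co-treated for 24 h with an NRF2 activator at 30 nM and compound at 10 μM (≤0.1% DMSO) in three replicate plates, then analysed per cell for cytoplasmic GFP on confocal images with at least 100 cells. Scaling used 1.4826 × median absolute deviation.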
row,Compound,Srxn1-GFP intensity median modified Z-score
1,COc1ccc2[nH]cc(CCNC(C)=O)c2c1 [euspeclibcmpd1720],-0.164
2,C#CCCCCCCCCCCCC(O)CC(O)CO (stereo unspecified) [euspeclibcmpd1458],4.24 (active)
3,NCCC(=O)NC(Cc1c[nH]cn1)C(=O)O (stereo not drawn) [euspeclibcmpd1431],-0.178
4,CC(C)(/N=N/C(C)(C)C(=N)N)C(=N)N [euspeclibcmpd1744],-0.295
5,COCCOC(=O)C1=C(C)N=C(C)C(C(=O)OC(C)C)C1c1cccc([N+](=O)[O-])c1 (stereo not drawn) [euspeclibcmpd585],0.492
6,C#C[C@]1(O)CCC2C3CCC4=Cc5oncc5C[C@]4(C)C3CC[C@@]21C (stereo partly drawn) [euspeclibcmpd81],-0.371
7,N=c1[nH]c(N2CCCCC2)cc(N)[n+]1[O-] [euspeclibcmpd792],-0.234
8,CCCCC(O)c1ccccc1 (stereo unspecified) [euspeclibcmpd2082],-0.178
9,O=C(O)CCCN1C(=O)c2cccc3cccc(c23)C1=O [euspeclibcmpd1803],-0.0255
10,NC(COP(=O)(O)O)C(=O)O (stereo unspecified) [euspeclibcmpd1153],-0.195
11,CC1CC[C@@]2(OC1)O[C@H]1CC3C4CC[C@@H]5C[C@@H](O)CC[C@]5(C)C4CC[C@]3(C)[C@H]1[C@@H]2C (stereo partly specified) [euspeclibcmpd2070],-0.402
12,COc1ccc2c(c1)c(CC(=O)Nc1nccs1)c(C)n2C(=O)c1ccc(Cl)cc1,1.66
13,COc1cc2c(cc1OC)C1C(=O)c3c(O)cc4c(c3OC1CO2)C=CC(C)(C)O4 (stereo not drawn) [euspeclibcmpd1478],1.56
14,O=C(O)CCCCC1SCC2NC(=O)NC21 (stereo unspecified) [euspeclibcmpd513],-0.118
15,CC1C(=NO)C[C@@H]2C[C@H]1C2(C)C (stereo partly specified) [euspeclibcmpd1398],-0.67
16,O=C(COC(=O)C12CC3CC(C1)CC(c1ccccc1)(C3)C2)Nc1ncc(C(F)(F)F)cc1Cl,1.42
17,N=C(N)N=C(N)NCCc1ccccc1 [euspeclibcmpd898],4.79 (active)
18,N#Cc1ccc(C(=O)NCCCCN2CCOCC2)cc1,0.374
19,OC[C@H]1O[C@H](OC[C@H]2O[C@@H](O)[C@H](O)[C@@H](O)[C@@H]2O)[C@H](O)[C@@H](O)[C@H]1O [euspeclibcmpd1651],-0.055
20,Cc1ccc(NC(=O)c2ccc(CN3CCN(C)CC3)cc2)cc1N=c1nc(-c2cccnc2)cc[nH]1 [euspeclibcmpd1311],4.53 (active)
21,CCCCCCCCCCCCCCCC[N+](C)(C)C [euspeclibcmpd1124],7.69 (active)
22,CC(C)(O)[C@@H]1CC[C@](C)([C@H]2[C@@H](O)C[C@@]3(C)C4C[C@H](O[C@@H]5O[C@H](CO)[C@@H](O)[C@H](O)[C@H]5O)C5C(C)(C)[C@@H](O[C@@H]6OC[C@@H](O)[C@H](O)[C@H]6O)CC[C@@]56C[C@@]46CC[C@]23C)O1 (stereo partly specified) [euspeclibcmpd1691],-0.304
23,COc1cc(OC)c(C(=O)CCCN2CCCC2)c(OC)c1 [euspeclibcmpd1235],-0.587

row,Compound,Srxn1-GFP intensity median modified Z-score
1,Cc1cc(C(C)(C)CC(C)(C)C)ccc1OCCOCC[N+](C)(C)Cc1ccccc1 [euspeclibcmpd556],24 (active)
2,CN1CCc2c(c3ccccc3n2Cc2ccccc2)C1 [euspeclibcmpd1060],-0.511
3,O=C(O)c1nc2cc(Cl)c(Cl)cc2[nH]c1=O [euspeclibcmpd1804],-0.361
4,O=c1ccn([C@@H]2O[C@H](CO)[C@@H](O)[C@H]2O)c(=O)[nH]1 [euspeclibcmpd2258],-0.304
5,CC(=O)OCC(=O)[C@@]12OC3(CCCC3)O[C@@H]1CC1C3CC=C4CC(=O)C=C[C@]4(C)[C@@]3(F)[C@@H](O)C[C@@]12C (stereo partly specified) [euspeclibcmpd606],-0.413
6,COc1cc([C@@H]2c3cc4c(cc3C(O[C@@H]3O[C@@H]5CO[C@@H](c6cccs6)OC5[C@H](O)[C@H]3O)C3COC(=O)C32)OCO4)cc(OC)c1O (stereo partly specified) [euspeclibcmpd647],8.51 (active)
7,CC(C)CCCC(C)C1CCC2C3CC[C@H]4CCCC[C@]4(C)C3CC[C@]12C (stereo partly specified) [euspeclibcmpd1324],1.13
8,CC1(C)SC2C(NC(=O)[C@@H](NC(=O)N3CCNC3=O)c3ccccc3)C(=O)N2C1C(=O)O (stereo partly drawn) [euspeclibcmpd2116],-0.415
9,CC1(C)SC2C(NC(=O)C(C(=O)O)c3ccsc3)C(=O)N2C1C(=O)O (stereo unspecified) [euspeclibcmpd2129],-0.127
10,Cc1ccc2c(c1)CC[C@H]1CC(=O)CC[C@]21C [euspeclibcmpd2206],0.163
11,NC(CCC(=O)NC(CS)C(=O)NCC(=O)O)C(=O)O (stereo unspecified) [euspeclibcmpd132],1.19
12,Cc1nc2ccccc2n1Cc1ccc(Cl)cc1 [euspeclibcmpd2199],5.5 (active)
13,Cc1onc(-c2c(Cl)cccc2Cl)c1C(=O)NC1C(=O)N2C1SC(C)(C)C2C(=O)O (stereo unspecified) [euspeclibcmpd2174],-0.262
14,C=C(C)[C@@H]1CC[C@]2(C(=O)O)CC[C@]3(C)[C@H](CCC4[C@@]5(C)CC[C@H](O)C(C)(C)C5CC[C@]43C)[C@@H]12 (stereo partly drawn) [euspeclibcmpd1473],-0.366
15,O=c1c(O)c(-c2ccc(O)c(O)c2)oc2c(O[C@@H]3O[C@H](CO)[C@H](O)[C@@H](O)[C@H]3O)c(O)cc(O)c12 [euspeclibcmpd1755],-0.613
16,COc1ccc(-c2coc3c4c(c(CC=C(C)C)c(O)c3c2=O)OC(C)(C)C=C4)cc1OC [euspeclibcmpd2204],-0.479
17,COc1ccc(C)cc1CN1CCN(C(c2ccc(F)cc2)c2ccc(F)cc2)CC1,1.38
18,C=C(C)[C@H]1C=CC(C(=O)O)CC1 (stereo partly drawn) [euspeclibcmpd1451],-0.188
19,CCNC1CN(CCCOC)S(=O)(=O)c2sc(S(N)(=O)=O)cc21 (stereo unspecified) [euspeclibcmpd1945],-0.371
20,OC[C@@H](O)[C@@H](O[C@@H]1O[C@H](CO)[C@@H](O)[C@H](O)[C@H]1O)[C@H](O)[C@@H](O)CO [euspeclibcmpd2177],-0.452
21,C[C@]12CC[C@@H](O)C[C@H]1CCc1ccccc12 [euspeclibcmpd1508],-0.327
22,CN1CCC(=C2c3ccccc3CCc3sccc32)CC1 [euspeclibcmpd488],0.0303
23,CCCN1C(=O)/C(=C/c2ccc(-n3ccnc3)cc2)SC1=S,9.18 (active)
